High-throughput results: PubChem BioAssay, National Center for Advancing Translational Sciences (NCATS)
Sampled rows, rich in hits. Any-hit rate of the full collection: about 2.9%.
LDHA inh: qHTS assay for inhibitors of human lactate dehydrogenase | purified LDHA, NADH/diaphorase-resazurin fluorescence; hits give low values | activity change, % (values are at about 110 or 230 µM) | hit rate 0.15% among 480,000 | AID 1347041, 2019; in the data active means activity change below about -30%; inconclusive means mostly about -25% to -30%
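Enzyme activity of human lactate dehydrogenase 5 (2 nM; 0.06 mM NADH, 0.2 mM pyruvate, 5 min, RT) is measured via a resazurin/diaphorase fluorescence readout of residual NADH.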
GLP1R inv ag: qHTS of GLP-1 Receptor Inverse Agonists (Inhibition Mode); Glucagon-like peptide 1 receptor (Homo sapiens), P43220; HEK293 GLP-1R CRE-luciferase, luminescence, 24 h; GLP-1R form is constitutively active; Potency, µM (highest dose often 38.3 µM), usual class: inhibitors; hit rate 1.6% among 410,000; further: nearly all actives have a fitted effect of over 55% in size
Target sequence (P43220 whole entry, looked up): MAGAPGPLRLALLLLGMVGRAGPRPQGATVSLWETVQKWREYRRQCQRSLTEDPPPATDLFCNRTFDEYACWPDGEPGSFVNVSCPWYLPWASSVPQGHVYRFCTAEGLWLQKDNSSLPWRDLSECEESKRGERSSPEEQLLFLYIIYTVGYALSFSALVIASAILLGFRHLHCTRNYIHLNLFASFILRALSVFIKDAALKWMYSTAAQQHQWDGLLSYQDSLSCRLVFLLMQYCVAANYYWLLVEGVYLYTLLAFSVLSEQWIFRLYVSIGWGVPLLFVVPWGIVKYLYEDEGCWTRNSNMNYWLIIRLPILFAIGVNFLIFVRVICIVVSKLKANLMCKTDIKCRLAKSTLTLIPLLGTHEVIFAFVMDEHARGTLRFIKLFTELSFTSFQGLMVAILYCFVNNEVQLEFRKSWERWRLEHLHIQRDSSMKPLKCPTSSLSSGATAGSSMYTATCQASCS
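Readout was luciferase luminescence, measured 12 min after detection reagent at room temperature. Beforehand, GLP-1R reporter HEK293 cells had sat 12 h, then received compounds for 24 hr at 37 deg C.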
p53 reactivation: qHTS assay for re-activators of p53 using a Luc reporter; hit rate 0.063% among 320,000; Potency, µM (doses to about 92.2 µM), actives largely listed as activators; H1299 p53-A138V BP100-luciferase reporter, luminescence, 24 h; further: nearly all actives have a fitted effect of over 45% in size
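H1299 (p53-null), stable ts p53-A138V + BP100-Luc; 1000 cells/well, Opti-MEM/10% FBS; cpd 4 pt, 1:5; 24 h, 37 deg C, 5% CO2; detection reagent 10 min RT; luminescence.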
GLP1R cytotox: qHTS of GLP-1 Receptor Inverse Agonists: Cytotox Screen. HEK293 cAMP-luciferase reporter cells, luminescence, 24 h. AID 624418, 2012. hit rate 0.13% among 410,000. Potency, µM (titrated, usually from 38.3 µM), most hits filed as inhibitors;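 further: loss of luciferase light is scored as toxicity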
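Here, cytotoxicity is scored as loss of luminescence. The MLSMR collection was tested on cells seeded in medium containing 10% Nu serum, with a 24 hr compound exposure preceded by 12 hours of culture.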
ClpP mod: qHTS Assay for Activators of ClpP; purified B. subtilis ClpP, FRET peptide cleavage, 20 min; Potency, µM (series often up to 57.5 µM); hit rate 1.9% among 340,000; active means well fitted falling curve with a large enough effect; inconclusive means small, poorly fitted or top-dose-only effect; inactive means no such curve, though single readings can be large or run the other way; further: the source files actives as falling curves though it sought activators and does not explain the sign; nearly all actives have a fitted effect of over 65% in size
Target sequence (P80244 whole entry, looked up): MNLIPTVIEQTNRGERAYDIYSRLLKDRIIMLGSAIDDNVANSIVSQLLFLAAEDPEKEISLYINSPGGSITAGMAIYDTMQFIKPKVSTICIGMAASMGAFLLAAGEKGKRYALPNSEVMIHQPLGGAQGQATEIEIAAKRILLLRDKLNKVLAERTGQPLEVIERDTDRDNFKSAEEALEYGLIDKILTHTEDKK
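FRET quenching reversal measured ClpP activation: 10 microg/mL B. subtilis ClpP at pH 8 with the FRET-FV decapeptide, read at 430 nm after 320 nm excitation. The 20-min minus 0-min signal was scaled between DMSO/no-enzyme wells and ADEP (5.8 microM final).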
GLP-1R agonist: qHTS of GLP-1 Receptor Agonists. Glucagon-like peptide 1 receptor (Homo sapiens), P43220. HEK293 GLP-1R CRE-luciferase, luminescence, 4-6 h; cells express a hypersensitive GLP-1R form. Potency, µM (series often up to 45.6 µM), actives largely listed as activators. hit rate 0.007% among 380,000
Large screens that a line does not name were inactive; ! = a repeat was not active. Unless noted, the call rests on the fitted dose curve; in most records, active means well fitted curve in the direction sought with a large enough effect; inconclusive means small, poorly fitted or top-dose-only effect, or another doubt; inactive means no such curve, though single readings can be large; an effect the other way counts as inactive or inconclusive.

COc1ccc(CN(C(=O)/C=C/C(=O)c2ccc(OC)cc2O)C(C(=O)NC2CCCCC2)c2ccncc2)cc1 (centres undefined)	GLP1R inv ag inconclusive
N#Cc1c(N)nc2c(c1-c1ccccc1)CCC2	none
NS(=O)(=O)c1ccc(NC(=S)NC(=O)c2ccco2)cc1	ClpP mod 10µM
Cn1c(Cl)cnc1C1CC(=O)c2cc(Cl)ccc2O1 (centres undefined)	GLP1R inv ag 3.55µM, GLP1R cytotox 7.94µM
S=C1NC2(CCCCC2)NN1c1ccccc1	GLP1R inv ag inconclusive (no result: ClpP mod)
CC(NCCCOc1cccc2ccccc12)c1ccccc1 (centres undefined)	GLP1R inv ag 8.91µM, GLP1R cytotox inconclusive (no result: p53 reactivation)
CCC(=O)NC(=S)Nc1cccc(Cl)c1N1CCCC1	GLP1R inv ag 5.6µM, GLP1R cytotox inconclusive
Cc1oc(-c2nc3ccccc3n2C)cc1C(=O)c1ccccc1	GLP1R inv ag inconclusive, p53 reactivation 10µM
CCCCN(CCCC)c1cc(C)nc(-c2ccccc2O)n1	GLP1R inv ag inconclusive, ClpP mod 32µM
CC(=NNC(=S)N1CCN(c2ccccn2)CC1)c1ccccn1	none (no result: p53 reactivation)
O=C(c1ccccc1)N1CCn2c(nc3ccccc32)C1	none
CCOC(=O)/C(=C\C=C\c1ccccc1)NC(=O)c1ccccc1	none
CCOc1ccccc1NC(=O)c1ccc(S(=O)(=O)N(C)C)cc1	none
Cn1c(=O)cc(SCC(=O)N2CCCC2)c2ccccc21	ClpP mod 28µM
Cn1c(/C=C/c2ccc(Br)cc2)c([N+](=O)[O-])c(=O)n(C)c1=O	GLP1R inv ag 4.47µM, GLP1R cytotox inconclusive
CCc1ccc(-c2nn(-c3ccc(OC)cc3)c3c2cnc2ccc(OC)cc23)cc1	ClpP mod inconclusive (no result: p53 reactivation)
C=C1C(=O)O[C@H]2C[C@]3(C)C([C@@H](OC(=O)/C(C)=C/C)[C@H]12)[C@](C)(O)CC[C@H]3O (some centres undefined)	none
CCc1ccc(Nc2n[n+](-c3ccccc3)c(-c3c(Cl)cccc3Cl)s2)cc1	GLP1R inv ag inconclusive, GLP1R cytotox 7.9µM (no result: p53 reactivation)
COc1ncccc1C(=O)NC1CCCc2c1cnn2-c1cc(C)cc(C)c1 (centres undefined)	GLP-1R agonist inconclusive
Nc1nc(O)c(Sc2ccccc2[N+](=O)[O-])c(=O)[nH]1	LDHA inh -51.7 (no result: ClpP mod)
COc1ccc2oc(C(=O)OCC(=O)N(C)Cc3ccccc3)c(C)c2c1	GLP1R inv ag inconclusive, ClpP mod 28µM
CCCCn1c(N)c(N(CCOC)C(=O)c2ccc(-c3ccc(C(C)=O)cc3)o2)c(=O)[nH]c1=O	ClpP mod 32µM
COc1ccc(S(=O)(=O)Nc2ccc3oc4c(c3c2)CCCC4)cc1	GLP1R inv ag inconclusive (no result: p53 reactivation, GLP-1R agonist)
Cc1nn(Cc2ccc(Cl)cc2Cl)c(C)c1NC(=O)NC12CC3CC(CC(C3)C1)C2	GLP1R inv ag 5µM
COc1ccc(-n2nc3c(N4CCC(C(=O)NCCc5ccccc5)CC4)nnc(C)c3c2C)cc1	ClpP mod inconclusive (no result: p53 reactivation, GLP-1R agonist)
CC(=O)NS(=O)(=O)c1ccc(NC(=S)NC(=O)c2ccco2)cc1	none
CC1CCN(C(=O)COC(=O)CNC(=O)c2ccccc2F)CC1	none
COc1cnn(Cc2ccccc2)c(=O)c1SCc1ccccc1	GLP1R inv ag inconclusive
CC(C)C[C@@H](CN1CCCC1CN1C(=S)NC[C@@H]1Cc1ccc(O)cc1)N1C[C@H](Cc2ccc(O)cc2)N(CCc2ccccc2)C1=S (some centres undefined)	GLP1R inv ag 7.94µM, GLP1R cytotox inconclusive (no result: p53 reactivation)
COC(=O)c1ccc(OCC(O)CNC2CCCC2)cc1 (centres undefined)	GLP1R inv ag inconclusive (no result: p53 reactivation, ClpP mod)
CCOC(=O)c1c(NC(=O)C(C)NCc2ccco2)sc2c1CCC(C)C2 (centres undefined)	GLP1R inv ag 4µM, GLP1R cytotox inconclusive, ClpP mod inconclusive
CCCCCCc1ccc(N2C[C@H](CCCCC)[C@@H](CC(=O)NCc3ccccc3)C2=O)cc1	GLP1R inv ag 4.5µM
Cc1ccc2cc3c(NS(=O)(=O)c4cccc5nonc45)nn(CC(C)C)c3nc2c1	GLP1R inv ag 10µM
COc1ccc(CC(=O)Nc2cccc(-c3csc(C)n3)c2)cc1	GLP1R inv ag inconclusive, p53 reactivation inconclusive
CC(=O)Nc1nnc(-c2ccc3c(c2)CCCC3)o1	GLP1R inv ag inconclusive, p53 reactivation inconclusive, GLP1R cytotox inconclusive
N#CC1=C(N)NC(SCc2ccc(Cl)cc2)=C(C#N)C12CCCCC2	GLP1R inv ag inconclusive, GLP1R cytotox inconclusive
COc1ccccc1N1CCN(CC(=O)Nc2ccc(CN3CCCCC3)cc2)CC1	LDHA inh -46, GLP1R inv ag inconclusive, GLP1R cytotox inconclusive
COc1ccc(NC(=O)Cn2nnc3sc4c(c3c2=O)CCCC4)cc1	none (no result: p53 reactivation, GLP-1R agonist)
CC(C)c1cc(NC(=O)c2ccccc2)cc(C(C)C)c1O	GLP1R inv ag 11.2µM (no result: ClpP mod)
COc1ccc(-c2c3c(=O)n(C)c(=O)n(C)c3cn2C2CCCCC2)cc1	GLP1R inv ag inconclusive, ClpP mod 16µM
O=C1Cc2cc(NS(=O)(=O)c3ccc(Cl)cc3)cc3c2N1CCC3	none
CCOC(=O)C(c1ccccc1)C(Nc1ccc(F)cc1)c1ccccn1 (centres undefined)	GLP1R inv ag 10µM
CCN(C(=O)CN1CCN(C)CC1)c1cccc2ccccc12	LDHA inh -36
O=C(NC1CCCCC1)c1cc(C2CC2)nn1-c1ccccc1	GLP1R inv ag 5.62µM
Cc1cccc(NC(=O)CSCC(=O)Nc2ccc(N3CCOCC3)cc2N2CCOCC2)c1	none (no result: p53 reactivation)
Cc1nc(Nc2ccc(Cl)cc2)c2nnn(Cc3ccccc3)c2n1	none (no result: ClpP mod)
O=c1oc2c(F)cc(F)cc2cc1S(=O)(=O)c1ccc(F)cc1	ClpP mod 22.4µM (no result: p53 reactivation, GLP-1R agonist)
CC(C)(C)S(=O)(=O)N1C[C@H]2CC/C=C\C/C=C\2[C@@H]1CCO	GLP1R inv ag 2.8µM (no result: p53 reactivation)
O=C(c1ccc(Cl)cc1)c1ccc(OCC(O)CN2CCOCC2)cc1 (centres undefined)	GLP1R inv ag inconclusive
COc1cc(C(=O)NCCCNc2nc3cc(C)cc(C)c3cc2C#N)cc(OC)c1OC	ClpP mod 25µM
Cc1ccc(Cn2c(C(C)Nc3nc(-c4ccc(F)cc4)cs3)nc3cc(C(=O)NCCCO)ccc32)cc1 (centres undefined)	none (no result: p53 reactivation)
